Hit rate of the full screen: of about 350,000 compounds, about 31,000 (8.9%) were called active. Another 15% or so got no clear call; they are omitted. This is one part of a sample in which actives are shown more often than they occur. Values without a mark were called inactive. Calls follow the shape of the dose curve; as a rule, active = well fitted inhibition curve with a large enough effect; inconclusive = small, poorly fitted or top-dose-only effect; inactive = no such curve, though single readings can be large or run the other way.
% is scaled to controls: 0 for no effect and ±100 for the full control effect; potency is read from the fitted curve at half-maximal effect.

Sequence of Histone-lysine N-methyltransferase EHMT2 (Homo sapiens) (Q96KQ7 913-1193 limits assumed): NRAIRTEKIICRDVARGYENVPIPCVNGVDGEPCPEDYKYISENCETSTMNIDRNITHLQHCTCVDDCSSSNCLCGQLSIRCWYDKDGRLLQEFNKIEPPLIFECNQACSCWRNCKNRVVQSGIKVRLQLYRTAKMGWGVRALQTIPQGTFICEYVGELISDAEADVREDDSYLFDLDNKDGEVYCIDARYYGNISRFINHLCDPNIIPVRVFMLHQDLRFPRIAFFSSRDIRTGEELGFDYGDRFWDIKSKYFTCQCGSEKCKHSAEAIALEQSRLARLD

This test deals with Histone-lysine N-methyltransferase EHMT2 (Homo sapiens) (UniProt Q96KQ7). Nature of the test: qHTS Assay for Inhibitors of Histone Lysine Methyltransferase G9a. Also: nearly all actives have a fitted effect of over 75% in size. Conditions: G9a H3K9 monomethylation, AlphaScreen, 2 h; series mostly up to 59 µM; activity, negative = inhibition: at the top concentration. An excerpt:
Methylated lysines, on the N-terminal tails of histone proteins serve as epigenetic markers to recruit factors that can then modify local chromatin structure to lead to functional consequences. G9a and other members of the SUV39 family of the SET domain-containing superfamily of histone lysine methyltransferases (HMT) have been identified to specifically methylate Lys9 of histone H3 (H3K9). G9a catalyzes the mono- and di-methylation of H3K9 in mammalian euchromatic regions, where the resulting H3K9me2 is indicative of transcriptional repression. […] The inhibition of G9a will result in transcriptional activation and work synergistically with DNA methyltransferase and histone deacetylase inhibitors, to kill cancer cells. This qHTS assay for identification of G9a inhibitors is a chemiluminescence based AlphaScreen (PerkinElmer). Methylation of biotinylated-histone peptide is measured through specific antibody-based detection, in conjunction with streptavidin-coated donor and anti-IgG antibody-coated acceptor beads. The method is particularly well suited for detection of inhibitors acting by the desired histone peptide competitive mechanism and is applicable to testing other HMTs. Although AlphaScreen has significant advantages with its utility in a variety of epigenetic target assays, the primary screening data provided in this deposition should be used with caution due to the prevalence of screening artifacts. An AlphaScreen counterscreen is highly recommended to be run against any putative actives to eliminate non specific artifacts. Alternatively, one can use other AlphaScreen assays in PubChem to filter out promiscuous hits. Quinn et al. A chemiluminescence-based method for identification of histone lysine methyltransferase inhibitors. Mol Biosyst 6(5): 782-8. 2010. PMID: 20567762 [2] Baell,Holloway. New substructure filters for removal of pan assay interference compounds (PAINS) from screening libraries and for their exclusion in bioassays. J Med Chem. 53(7):2719-40. 2010. PMID: 20131845 NIH Molecular Libraries Probe Production Network [MLPCN] NIH Chemical Genomics Center [NCGC] Structural Genomics Consortium (SGC) NIH Grant: 5U54 MH084681-02
To each well of a 1,536w plate, 2ul of HMT enzyme (final 20nM) were added, using a nanoliter dispenser. The G9a- and GLP-inhibitor BIX-01294 (CID: 25150857) are used as an intraplate control, with a 16-point titration in duplicate. A Kalypsys pin-tool transferred 23nl of library compound solution in DMSO to each well. Following a 15 min incubation of enzyme with compounds at room temperature, 1ul mixture of b-H3K9 peptide substrate (final 500nM) and SAM cofactor (final 20uM) were added. Reactions were allowed to proceed at room temperature for 2 hours. Methylated b-H3K9 peptide product was detected with 0.5 ug/mL rabbit polyclonal anti-monomethyl histone H3K9 antibody (Abcam Inc., Cambridge, MA) and 20 ug/mL each streptavidin-coated donor and anti-rabbit IgG acceptor AlphaScreen beads. Antibody and beads were added in a 1ul dispense, for a final volume of 4ul, and plates were incubated, protected from the light, for 10 min at room temperature. Microplates were then read on an EnVision multilabel plate reader using the 1,536 plate HTS AlphaScreen aperture (excitation time 80 ms, measurement time 240 ms).
For the compound `CC(=O)c1ccc(N2CCN(CC(=O)Nc3ccccc3N3CCOCC3)CC2)cc1`, the “activity, negative = inhibition” value was -4.9%.
Consider `CCOC(=O)C1=C(C)Nc2sc(C(=O)c3ccc(Br)cc3)c(N)c2C1c1ccc(C(=O)OC)cc1` (configuration not stated), for which the activity, negative = inhibition is 0.599% [at 12.7 µM].
`Cc1ccc(Cl)cc1N1CCN(C(=O)c2cn(C)c3ccc(S(=O)(=O)N(C)C4CCCCC4)cc3c2=O)CC1`: the “activity, negative = inhibition” value is 14%.
For `Cc1ccc(NS(=O)(=O)c2cccs2)cc1S(=O)(=O)N1CCCCCC1`, the “activity, negative = inhibition” value is 5.06% [at 102 µM].
In the case of `Cc1c(-c2cccc(NC(=O)C(C)(C)C)c2)nc2ncccn12`, the “activity, negative = inhibition” value was 9.24%.
On to `CC(=O)NC(c1cccs1)c1cc(Br)c2cccnc2c1O` (configuration not stated), for which the activity, negative = inhibition was 7.81% [at 12.7 µM].
Take `Cn1c(=O)c2c(nc(SCC(=O)Nc3ccc(F)cc3)n2Cc2ccccc2)n(C)c1=O`: the “activity, negative = inhibition” value is 12.4%.
The same measure, in the same setting: next, `CC(=O)c1cccc(NC(=O)c2nc(-c3ccccc3)n(-c3cccc(C)c3)n2)c1`: -29.5%; `CCOC(=O)C1CCN(C(=O)Cc2c(C(=O)O)[nH]c3ccccc23)CC1`: 16% [at 2.33 µM].
Regarding `CCN(CC)S(=O)(=O)c1ccc2c(c1)c(=O)c(C(=O)N1CCN(c3cccc(Cl)c3)CC1)cn2C`, the “activity, negative = inhibition” value is 2.37%.
For the compound `CCc1cnc2c(c1SCC(=O)N1CCC(C)CC1)c(=O)n(C)c(=O)n2C`, the “activity, negative = inhibition” value was 9.16%.
For `COc1ccc(NC(=O)Cn2c(=O)n(Cc3ccc(C(=O)NCc4ccccc4Cl)cc3)c(=O)c3ccccc32)cc1`, the “activity, negative = inhibition” value is 0.893%.
In the case of `CCOc1ccccc1/C=c1\sc2nc(-c3ccco3)nn2c1=O`, the Potency was 35.5 µM (active).
With `Clc1ccc(CSc2nncn3c2cc2occc23)cc1`, the Potency was 12.6 µM (active).
On the same count and under the same terms, as for `COc1ccc(-c2nn3c(-c4ccccc4)nnc3s2)cc1OC`, the figure is 35.5 µM (active).
With `CCOC(=O)c1ccc(N2C(=O)CC(N3CCC(C(=O)OCC)CC3)C2=O)cc1` (configuration not stated), the Potency was 35.5 µM (active).
For the compound `COc1cn(CC(=O)Nc2cccc(C)c2C)c(CN2CCCCC2)cc1=O`, the “activity, negative = inhibition” value was 4.69%.
On to `COc1cccc(CNC(=O)CSc2c3c(nc4cc(Cl)ccc24)CCCC3)c1`, for which the “activity, negative = inhibition” value was -2.82%.
Consider `COc1cccc(CNS(=O)(=O)c2ccc3c(c2)CC(C)N3C(C)=O)c1` (configuration not stated), for which the activity, negative = inhibition is 3.98% [at 102 µM].
For `COc1ccc(-c2c(C)c3ccc(O)c(CN4CCN(C)CC4)c3oc2=O)cc1OC`, the “activity, negative = inhibition” value is 6.72%.
Regarding `COc1cccc(/C=C/C(=O)OCC(=O)N2CCN(c3ccccc3)CC2)c1`, the “activity, negative = inhibition” value was -4.22% [at 12.7 µM].
As to `CCCCOc1ccc(C(=O)N2CC(=O)Nc3ccc(Br)cc3C2c2ccc(F)cc2)cc1` (configuration not stated), the “activity, negative = inhibition” value was -34.7%.
Consider `Cc1nn2c3ccccc3nc2n(C)c1=O`, for which the “activity, negative = inhibition” value was 19.5%.
For the compound `Cc1nc2cc(NCc3cccs3)ccc2n1C`, the Potency was 7.94 µM (active).
As to `COc1ccccc1CN1CCN(Cc2cc(OC)c(OC)cc2OC)CC1`, the Potency is 8.91 µM (active).
As to `Cc1cccc(N=C2NC(=O)/C(=C/c3cn(C)c4ccccc34)S2)c1`, the Potency was 79.4 µM (active).
Turning to `COc1cccc(NC(=O)CN2CCN(CC(=O)Nc3ccccc3Cl)CC2)c1`, the Potency was 35.5 µM (active).
Turning to `CS(=O)(=O)c1ccc2nc(NC(=O)C3CCCCC3)sc2c1`, the “activity, negative = inhibition” value is 19.9%.
Same read-out and setting: next, `CCc1ccccc1NC(=O)Cn1c(=O)n(CC2CCC(C(=O)NCCc3ccccc3)CC2)c(=O)c2ccccc21` (configuration not stated): -0.279%.
Regarding `Cc1ccc(-n2c3nc(=O)[nH]c(=O)c-3cc3c(Cl)cccc32)cc1`, the “activity, negative = inhibition” value was 0.296%.
Regarding `O=C(CC1SC(N2CCCC2)=NC1=O)Nc1ccc(C(=O)NCCc2ccc(F)cc2)cc1` (configuration not stated), the activity, negative = inhibition is 9.67% [at 0.501 µM].
`CCOc1cccc2cc(-c3cn4c(n3)sc3cc(C)ccc34)c(=O)oc12`: the “activity, negative = inhibition” value was -3.75%.
Take `O=C(CCS(=O)(=O)c1ccc2c(c1)NC(=O)CO2)Nc1cccc(C(F)(F)F)c1`: the “activity, negative = inhibition” value is -1.15%.
On to `CCOc1ccc(NC(=O)C2CCCN(C(=O)Nc3ccccc3)C2)cc1` (configuration not stated), for which the “activity, negative = inhibition” value is -10.8%.
As to `O=C(CSc1oc(-c2ccco2)nc1S(=O)(=O)c1ccccc1)c1ccc(Cl)cc1`, the “activity, negative = inhibition” value was -33.3%.
Regarding `CCCC(NCC(=O)Nc1ccccc1C(=O)NC1CC1)c1ccccc1` (configuration not stated), the “activity, negative = inhibition” value was -2.12% [at 102 µM].
Turning to `O=C(CNc1cccc(S(=O)(=O)N2CCCCC2)c1)Nc1ccccc1F`, the “activity, negative = inhibition” value was 14.7% [at 12.7 µM].
On the same count and under the same terms, as for `CCC(CC)C(=O)N1CCc2cc(OC)c(OC)cc2C1COc1ccc(F)cc1` (configuration not stated), the figure is 10.1%.
Turning to `O=C(c1ccc(OC2CCN(C/C=C/c3ccc(F)cc3)CC2)cc1)N1CCCCC1`, the activity, negative = inhibition was 4.87% [at 102 µM].
Take `Cc1cccc(NC(=O)CSc2nc(-c3ccco3)cc(C(F)(F)F)n2)c1C`: the “activity, negative = inhibition” value is 8.51%.
With `c1cncc(-c2nc(N3CCNCC3)c3ccccc3n2)c1`, the “activity, negative = inhibition” value was 8.14% [at 0.501 µM].
`COc1ccc(NC(=O)CN(C)C(=O)/C=C/c2cn(Cc3ccccc3)nc2-c2cccnc2)cc1`: the Potency is 7.94 µM (active).
In the case of `CCCCn1c(N)c(N(CC)C(=O)/C=C/c2ccco2)c(=O)[nH]c1=O`, the “activity, negative = inhibition” value was -6.99%.
Regarding `CCOc1ccc(CCNC(=O)CN2C(=O)NC3(CCc4ccccc43)C2=O)cc1OCC` (configuration not stated), the “activity, negative = inhibition” value is -29.7% [at 102 µM].
Regarding `COc1ccc(-n2c(SCC(=O)Nc3ccc(Cl)c(C)c3)nc3n[nH]c(C)c3c2=N)cc1`, the “activity, negative = inhibition” value was 8.7%.
For `Cc1nnc(NC(=O)CSc2nc3c([nH]c4ccccc43)c(=O)n2-c2cccc(Cl)c2)s1`, the “activity, negative = inhibition” value is 6.79%.
Turning to `CC(NCc1cccs1)C(=O)Nc1cc(Cl)cc(Cl)c1` (configuration not stated), the Potency was 5.01 µM (active).

(Values after PubChem BioAssay AID504332 (National Center for Advancing Translational Sciences (NCATS), 2011).)
